Hit rate of the full screen: of about 52,000 compounds, about 4,300 (8.3%) were called active. Rule as the data show it: active = survival mostly below about 52% (no sharp cut-off); inactive = mostly above about 56%. For the sample, actives were picked, then their nearest neighbours and some compounds at random.

The test system of the test is DeltatarO mutant. The experiment in a line: growth inhibition of S. aureus wild type versus tarO mutant, primary screen, teichoic acid synthesis inhibitors, RN4220, OD600 (AID 463173). Particulars: OD600, 18 h, stronger effect = lower value, screened at 18.75 µg/mL (by protocol).
For `Clc1ccc(Nc2nc(-c3ccccc3)c3cc(Cl)ccc3n2)cc1`, the survival is 54% (inactive).

In the case of `CCC(O)(CCN1CCCCC1)c1ccccc1` (stereo unspecified), the survival is 80% (inactive).

Take `CCn1c(C(=O)NCc2ccccc2)cc2sc(Cl)cc21`: the survival was 34% (active).

Turning to `COCCNC(=O)CSc1nc2cc3c(cc2c(=O)n1CCCCCC(=O)NCc1ccc(OC)cc1)OCO3`, the survival is 67% (inactive).

Turning to `O=C(CCCn1c(=O)c2sccc2n(Cc2c(F)cccc2Cl)c1=O)NCc1ccccc1`, the survival was 138% (inactive).

Turning to `COc1ccc(OC)c(NC(=O)CSC2=Nc3ccccc3C3=NC(CC(=O)NCc4ccc5c(c4)OCO5)C(=O)N23)c1` (stereo unspecified), the survival is 80% (inactive).

On to `COc1ccc(NS(=O)(=O)c2ccc3c(c2)CCN3C(=O)CCC(=O)O)cc1Cl`, for which the survival was 93% (inactive).

With `COc1ccc(CN2CCc3nc(N4CCN(c5ccc(F)cc5)CC4)ncc3C2)c(OC)c1OC`, the survival is 119% (inactive).

Take `COC(=O)COc1ccc2oc(-c3ccc(OC)cc3)cc(=O)c2c1`: the survival is 36% (active).

For `Cc1cccc(COc2ccc(-c3cc(C(F)(F)F)n4nc(C)cc4n3)cc2)c1`, the survival was 9% (active).

Turning to `COc1ccccc1NC(=O)C(=O)c1cc(C)n(-c2cc(C)cc(C)c2)c1C`, the survival was 117% (inactive).

For `Cc1cccc(-c2nc(SCC(=O)Nc3ccc4c(c3)OCO4)c(-c3ccccc3)[nH]2)c1`, the survival was 40% (active).

With `CC(C(=O)N1CCCC1)N1CCN(c2ccc(F)cc2)CC1` (stereo unspecified), the survival is 87% (inactive).

In the case of `CCCN(C(=O)c1cc2c(s1)-c1ccccc1OC2)c1ccc(C(C)C)cc1`, the survival was -3% (active).

With `COc1ccc(-c2nc3c(c(SCC(=O)N4CCCCC4)n2)Cc2cc(C)ccc2O3)cc1`, the survival was 84% (inactive).

Regarding `CCc1ccc(C(=O)c2cn(CC(=O)Nc3ccc4c(c3)OCO4)c3ccc(Cl)cc3c2=O)cc1`, the survival is 72% (inactive).

On to `COc1ccc(C)cc1NC(=O)Cc1ccc(NC(=O)N2CCCCc3ccccc32)cc1`, for which the survival is 67% (inactive).

With `Cn1c(C(O)c2ccccc2)n[nH]c1=S` (stereo unspecified), the survival is 93% (inactive).

Turning to `O=C(CSc1nnc(NC(=O)Nc2ccccc2)s1)Nc1cccc(F)c1`, the survival was 73% (inactive).

For `Cc1cccc(-c2nc3nc(C)cc(N4CCN(c5ccccc5)CC4)n3n2)c1`, the survival was 60% (inactive).

Regarding `CCn1c(CNC(=O)c2ccccc2)n[nH]c1=S`, the survival is 86% (inactive).

As for `O=C(CSc1nc(O)cc(=O)[nH]1)Nc1ccccc1`, the survival is 82% (inactive).

As to `O=C(NCCc1ccccc1)c1ccc(Cn2c(SCc3ccc(F)cc3)nc3cccnc32)cc1`, the survival was 95% (inactive).

For `Cc1cccc(C)c1NC(=O)c1nc(S(C)(=O)=O)ncc1N(Cc1ccc(C(C)(C)C)cc1)Cc1ccco1`, the survival is 49% (inactive).

For `COc1ccc2sc(N(Cc3cccnc3)C(=O)c3ccco3)nc2c1`, the survival was -2% (active).

Regarding `CCN1CCOC(=O)C1CC(=O)Nc1ccc(Br)cc1` (stereo unspecified), the survival was 44% (active).

On to `COc1cc(C(=O)Nc2cc(C)ccc2OCc2cc(=O)n3cc(C)sc3n2)cc(OC)c1OC`, for which the survival was 89% (inactive).

Turning to `Cc1coc2cc3oc(=O)c(CC(=O)NCCc4ccccc4)c(C)c3cc12`, the survival is 84% (inactive).

For `Cc1nn2c(-c3ccco3)ccnc2c1-c1ccc(F)cc1`, the survival is 90% (inactive).

As for `Cc1ccc2nc(-c3ccc(C)o3)c(Nc3ccc4c(c3)OCCO4)n2c1`, the survival is 72% (inactive).

In the case of `Fc1ccccc1Cn1c(-c2ccccc2)nc2ccccc21`, the survival was 1% (active).

With `CN(C)c1ccc(C2C=C(c3ccccc3)Nc3nnnn32)cc1` (stereo unspecified), the survival was 52% (inactive).

As for `COc1ccc(-n2c(=O)c3c4c(sc3n(Cc3cc(C)ccc3C)c2=O)CN(C(C)=O)CC4)c(OC)c1`, the survival was 93% (inactive).

`Cn1cc(CN(C(=O)Nc2ccccc2)C2CCCCC2)c2ccccc21`: the survival is -14% (active).

For the compound `Cc1ccc(S(=O)(=O)c2nc(-c3cccs3)oc2SC(C)c2ccccc2)cc1` (stereo unspecified), the survival was 55% (inactive).

Consider `O=C(O)c1ccc(N=NN2CCCCC2)cc1`, for which the survival is 75% (inactive).

Consider `COc1ccccc1NC(=O)c1cc2c(n(-c3ccc(C)cc3)c1=O)CC(C)(C)CC2=O`, for which the survival is 45% (active).

For the compound `COCCCNC(=O)CS(=O)Cc1nc(-c2cccc(C)c2)oc1C` (stereo unspecified), the survival is 90% (inactive).

As for `COc1cc2c(=O)n(CCC(=O)NCC3CCCO3)c(=O)n(CC(=O)Nc3ccc(C)cc3)c2cc1OC` (stereo unspecified), the survival is 92% (inactive).

For `CCOC(=O)c1ccccc1NC(=O)c1sc2ncn(CC)c(=O)c2c1C`, the survival was 68% (inactive).

Take `Cc1ccc(CN(Cc2ccco2)C(=O)c2oc3c(C)c(C)ccc3c2C)cc1`: the survival was 50% (inactive).

On to `COc1ccc(CNC(=O)c2ccc(Cn3c(=O)c4cccn4c4cccnc43)cc2)cc1OC`, for which the survival is 67% (inactive).

Regarding `CC(O)c1nc2ccccc2n1Cc1ccccc1` (stereo unspecified), the survival is 57% (inactive).

For the compound `COc1ccc(CNC(=O)C(=O)NCC(c2ccc3c(c2)OCO3)N2CCOCC2)cc1` (stereo unspecified), the survival is 99% (inactive).

Regarding `CCCCOC(=O)CSc1nnc(-c2ccc(C)cc2)o1`, the survival was 12% (active).

As for `Cc1ccc(C(C)C)c(OCC(=O)Nc2ccc3c(c2)nc(CCNC(=O)c2ccco2)n3C)c1`, the survival is 54% (inactive).

As to `COc1cccc(-c2cc(C(F)(F)F)nc(NCc3ccc(F)cc3)n2)c1`, the survival is 4% (active).

Take `COc1ccc(CCNC(=O)C(C)n2nc(C)c3sc4ccccc4c3c2=O)cc1OC` (stereo unspecified): the survival is 110% (inactive).

Turning to `CCOC(=O)C1=C(C)N=C2SCCC(=O)N2C1c1ccc(OCc2ccccc2)c(OC)c1` (stereo unspecified), the survival is 133% (inactive).

As for `Cc1c(Cl)cccc1NC(=O)c1ccc2c(c1)CCN2S(=O)(=O)c1ccccc1`, the survival is 39% (active).

In the case of `Cc1cccc(NC(=O)C2CCCN(S(=O)(=O)c3cccc4nonc34)C2)c1C` (stereo unspecified), the survival was 119% (inactive).

As for `COc1ccccc1C(=O)Nc1cc2c(cc1N1CCCCC1)n(C)c(=O)n2C`, the survival is 78% (inactive).

Take `COc1ccc(CNc2nc(-c3ccc(OC)c(OC)c3)cc(C(F)(F)F)n2)cc1`: the survival is 11% (active).

Regarding `CC(C)(C)OC(=O)N1CCC(c2c(C(=O)NCCN3CCOCC3)cnn2-c2ccc(F)cc2F)CC1`, the survival was -1% (active).

With `CCS(=O)(=O)c1nc(S(=O)(=O)c2ccc(C)cc2)c(NCc2ccccc2Cl)s1`, the survival is 81% (inactive).

Regarding `CCOc1ccc(NC(=O)CC2C(=O)N(c3ccccc3)C(=O)N2Cc2ccc3c(c2)OCO3)cc1` (stereo unspecified), the survival was 79% (inactive).

For `O=c1cc(-c2ccccc2)nc(SCc2nc(-c3ccc(Cl)cc3)no2)[nH]1`, the survival was 69% (inactive).

For the compound `CC1C(C(=O)Nc2ccccc2)CCCC1(C)C(=O)O` (stereo unspecified), the survival was 80% (inactive).

For `Cc1ccc(/C=C/c2onc(C)c2S(=O)(=O)N2CCC(C(=O)Nc3cc(C)ccc3C)CC2)cc1`, the survival was 78% (inactive).

Take `CCOC(=O)C1CCN(C(=O)C2CCN(C3=NS(=O)(=O)C(c4ccc(C)cc4)=C3CC)CC2)CC1`: the survival was 115% (inactive).

For the compound `COc1cccc(N2CCN(S(=O)(=O)c3ccc4[nH]c5c(c4c3)CCCC5)CC2)c1`, the survival is 84% (inactive).

For the compound `CCOc1ccc(N(C)C(CNS(=O)(=O)c2ccccc2)c2ccccc2)cc1` (stereo unspecified), the survival was 87% (inactive).

In the case of `c1ccc(CNCC2COc3ccccc3O2)cc1` (stereo unspecified), the survival was 114% (inactive).

With `O=C(CSc1ccccc1)Nc1ccc2c(c1)OCO2`, the survival was 100% (inactive).

For `COc1cc(C(=O)NCCc2sc(-c3ccc(C)cc3)nc2C)cc(OC)c1OC`, the survival is 80% (inactive).

For `Cc1ccc(Cl)cc1N1CCN(C(=O)C2CCN(S(=O)(=O)c3c(C)noc3/C=C/c3ccccc3F)CC2)CC1`, the survival is 72% (inactive).

For `COC(=O)c1ccc(C(=O)Nc2ccc(-c3nc4cc(NC(=O)c5ccc(C(=O)OC)cc5)ccc4o3)cc2)cc1`, the survival was 60% (inactive).

On to `O=C(Nc1cc2c(cc1C(=O)c1cccc(Br)c1)OCCO2)c1ccccc1F`, for which the survival was 28% (active).

On to `CCCOC(=O)c1cccc(Nc2nc(C(=O)OCC)nc3ccccc23)c1`, for which the survival was 20% (active).

In the case of `COc1ccc(-c2cc(C(=O)Oc3ccc(C)cc3)c3ccccc3n2)cc1`, the survival is 11% (active).

With `O=C(c1cnn(-c2ccc(F)cc2)c1-n1cccc1)N1CCN(c2cccc(Cl)c2)CC1`, the survival is 70% (inactive).

With `COc1ccc(C)cc1NC(=O)CSc1ncc2c(n1)-c1ccc(Cl)cc1N(Cc1ccccc1)S2(=O)=O`, the survival is 78% (inactive).

In the case of `Fc1ccc(-c2cn3cc(Cc4ccc(Cl)cc4)sc3n2)cc1`, the survival was 55% (inactive).

Consider `O=C(NCCc1nc2ccccc2n1Cc1ccc(Cl)cc1Cl)c1ccco1`, for which the survival was 49% (active).

For the compound `COc1cc(OC)c(OC)cc1CNCCSc1nnnn1-c1ccccc1`, the survival was 61% (inactive).

`CCOC(=O)N1CCc2c(sc3c2c(=O)n(Cc2ccccc2)c(=O)n3CC(=O)Nc2cccc(CC)c2)C1`: the survival is 71% (inactive).

`CCN(C(=O)c1coc(=O)c2ccccc12)c1ccccc1C`: the survival was 113% (inactive).

On to `CCOC(=O)c1cc2c(=O)n3ccccc3nc2n(Cc2ccco2)c1=NC(=O)c1ccc(Br)cc1`, for which the survival is 55% (inactive).

Take `Cc1ccc(OCC(=O)Nc2ccc(S(=O)(=O)N3CCOCC3)cc2)c(C)c1`: the survival was 94% (inactive).

In the case of `CC(=O)Nc1ccc(NC(=O)C(NC(=O)C2CCC(C)CC2)C(C)C)cc1` (stereo unspecified), the survival is 128% (inactive).

Turning to `O=c1cc(-c2ccc(F)cc2)nc(SCc2nc(-c3ccccc3Cl)no2)[nH]1`, the survival is 117% (inactive).

As for `Cc1ccc(C)c(CNC(=O)c2ccc3c(c2)nc2n3CCC(C)C2)c1` (stereo unspecified), the survival was 91% (inactive).

As to `COc1ccc(OCC(=O)NC2CC(=O)N(c3cccc(OC)c3)C2)cc1` (stereo unspecified), the survival is 0% (active).

Consider `COc1ccc(-c2cc(C(N)=O)on2)c(OC)c1`, for which the survival was 99% (inactive).

Regarding `O=C(Nc1ccc(-c2nc3cc(NC(=O)c4ccccc4Cl)ccc3o2)cc1)c1ccccc1Cl`, the survival was 83% (inactive).

As to `O=C1CC(c2ccccc2)Cc2[nH]c(=O)c(-c3nc(-c4ccc(Cl)cc4)cs3)cc21` (stereo unspecified), the survival was 72% (inactive).

On to `CCC1(C)Cc2c(sc3nc(SC)n(-c4ccc(C)cc4)c(=O)c23)CO1` (stereo unspecified), for which the survival was 33% (active).

For `Cc1cc(NCCN(C)C)n2nc(C)c(-c3ccccc3)c2n1`, the survival was 93% (inactive).

On to `Cc1cc(Nc2cccc(Cl)c2)nc2ccc(NC(=O)c3cccc(N(C)C)c3)cc12`, for which the survival was 106% (inactive).

As to `COc1cccc(Nc2sc(C(=O)c3ccc(F)cc3)c(N)c2C(=O)NCc2ccc(C)cc2)c1`, the survival was 91% (inactive).

For the compound `Cc1cc(Nc2ccccc2Cl)n2nc(-c3ccco3)nc2n1`, the survival is 88% (inactive).

The values above are taken from PubChem BioAssay AID463173 (ICCB-Longwood Screening Facility, Harvard Medical School, 2010).
